# Reference: PubChem BioAssay (NCI)
# The panel holds about 79,000 compounds, 15% with a hit somewhere; the sample as a whole holds those more often. Values without a mark were called inactive. The source made the active and inactive calls. Cut-off read from the data, not from the text of the source: active = growth inhibition above about 70%; inactive = the rest.
# Key:
# [1] = NCI Yeast Anticancer Drug Screen. Data for the rad50 strain (AID 155);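 note: 0% = growth of vehicle-only cultures of the same strain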; conditions: S. cerevisiae rad50 strain growth inhibition, active compounds read high
# Method in brief: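 Genetically altered yeast (DNA repair pathway); compound treatment; growth inhibition vs vehicle ctrl.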
# [2] = NCI Yeast Anticancer Drug Screen. Data for the mec2-1 strain (AID 157); conditions: S. cerevisiae mec2-1 strain, active compounds read high
# Method in brief: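 Readout is yeast growth inhibition, normalised to vehicle-treated controls, in the mec2-1 strain exposed to compound.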
# [3] = NCI Yeast Anticancer Drug Screen. Data for the sgs1 mgt1 strain (AID 161);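 note: 0% = growth of cultures given vehicle only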; conditions: S. cerevisiae sgs1 mgt1 strain, active compounds read high
# Method in brief: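 Yeast cells carrying a defined DNA-repair defect were exposed to test compounds. Growth inhibition was measured relative to vehicle-treated controls.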
# [4] = NCI Yeast Anticancer Drug Screen. Data for the cln2 rad14 strain (AID 165);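 note: 0% = growth equal to vehicle treated cultures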; conditions: S. cerevisiae cln2 rad14 strain, active compounds read high
# Method in brief: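 Relative to vehicle controls, growth inhibition of compound-treated cln2 rad14 yeast was recorded.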
# [5] = NCI Yeast Anticancer Drug Screen. Data for the bub3 strain (AID 167); conditions: S. cerevisiae bub3 mutant strain, active compounds read high
# Method in brief: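 Yeast carrying a defined mutation is treated with each compound, and growth is compared with that of vehicle-exposed cells to give inhibition.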
# [6] = NCI Yeast Anticancer Drug Screen. Data for the mlh1 rad18 strain (AID 175); conditions: S. cerevisiae mlh1 rad18 strain growth inhibition, active compounds read high
# Method in brief: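 Test agents were incubated with a yeast strain of defined genotype (DNA damage repair defect). Inhibition of growth was derived by comparison with vehicle-exposed cultures.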
# [7] = at 5.0 µM (retest, dose inferred, filed as 0.5)
# [8] = at 50.0 µM (retest, dose inferred, filed as 5.0)
SMILES,"growth inhibition [1, 7]","growth inhibition [1, 8]",growth inhibition ([1]; at 50.0 µM),"growth inhibition [2, 7]","growth inhibition [2, 8]",growth inhibition ([2]; at 50.0 µM),"growth inhibition [3, 7]","growth inhibition [3, 8]",growth inhibition ([3]; at 50.0 µM),"growth inhibition [4, 7]","growth inhibition [4, 8]",growth inhibition ([4]; at 50.0 µM),"growth inhibition [5, 7]","growth inhibition [5, 8]",growth inhibition ([5]; at 50.0 µM),"growth inhibition [6, 7]","growth inhibition [6, 8]",growth inhibition ([6]; at 50.0 µM)
FC(F)(F)c1nc(SCc2ccc(Cl)cc2)n[nH]1,3%,20%,2.45%,0%,1%,-13.8%,-7%,15%,-22.4%,-10%,-17%,38.6%,-9%,0%,-33.4%,-3%,13%,-17.8%
Cc1ccnc2ccc3ccccc3c12,-142%,22%,-17.9%,-48%,-38%,-1%,-63%,-21%,20.4%,-62%,-49%,22.3%,-67%,-18%,31%,-138%,-55%,33.3%
CC1(C)CC[C@]2(C(=O)O)CC[C@]3(C)C(=CC[C@@H]4[C@@]5(C)C[C@H](O)[C@H](O)[C@@](C)(C(=O)O)[C@@H]5CC[C@]43C)[C@@H]2C1,100% (active),99% (active),91.2% (active),100% (active),100% (active),94.1% (active),99% (active),99% (active),92.7% (active),99% (active),99% (active),92% (active),99% (active),99% (active),92% (active),100% (active),100% (active),88.7% (active)
c1ccc(C2=NCCC(c3ccccc3)S2)cc1 (stereo not given),-2%,5%,-2.55%,-4%,3%,-4.1%,-3%,4%,55.5%,-19%,-4%,-41.5%,2%,0%,68.1%,0%,8%,21.9%
C/C(=N\NC(=S)N1CCN(c2cnccn2)CC1)c1ccccn1,24%,98% (active),91.4% (active),23%,99% (active),89.9% (active),19%,99% (active),86.1% (active),10%,99% (active),88.2% (active),30%,99% (active),85.3% (active),28%,99% (active),91.7% (active)
O=C(NC1=Nc2c(ncn2COCCO)S(=O)(=O)[N-]1)c1ccccc1.[Ag+],100% (active),99% (active),98.3% (active),100% (active),100% (active),98.2% (active),99% (active),99% (active),98.5% (active),99% (active),99% (active),86% (active),100% (active),99% (active),98.3% (active),99% (active),99% (active),97.3% (active)
O=C(C#CC(=O)[O][Sn]([c]1ccccc1)([c]1ccccc1)[c]1ccccc1)[O][Sn]([c]1ccccc1)([c]1ccccc1)[c]1ccccc1,99% (active),99% (active),99.1% (active),100% (active),99% (active),99.5% (active),100% (active),99% (active),99.5% (active),99% (active),99% (active),98.4% (active),99% (active),99% (active),99% (active),99% (active),99% (active),99.2% (active)
COc1ccc2nc3cc(Cl)ccc3c(NCCCCCCNc3c4ccc(Cl)cc4nc4ccc(OC)nc34)c2n1,5%,87% (active),96.9% (active),6%,74% (active),98.2% (active),5%,82% (active),98.2% (active),4%,80% (active),91.5% (active),3%,92% (active),96.8% (active),2%,82% (active),96.5% (active)
Cc1cc(N2C(=O)CSC2=S)c([N+](=O)[O-])cc1C,23%,99% (active),99.2% (active),17%,100% (active),99.5% (active),64%,99% (active),99.5% (active),7%,97% (active),99.1% (active),42%,99% (active),99.5% (active),84% (active),99% (active),99.3% (active)
O=C(Nc1cccc(C(F)(F)F)c1)C(Cl)=C(Cl)Cl,12%,99% (active),98.5% (active),-1%,98% (active),98.8% (active),0%,98% (active),98.5% (active),-8%,99% (active),97.8% (active),0%,98% (active),98.5% (active),-2%,99% (active),98.7% (active)
